# According to PubChem BioAssay (NCI):
# The panel holds about 83,000 compounds, 20% with a hit somewhere; the sample as a whole holds those more often.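 How to read the values: 0–100, growth inhibition (40 = 60% inhibited); 0, no net growth; -100 to 0, cell death (-40 = 40% of starting cells died; -100 = all dead).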 Unmarked numbers belong to inactive results. Active and inactive are the calls of the source. The calls were made as follows: active = growth percent below 10; inactive = the rest.
# What was measured:
# Assay in all cases: NCI-60 one-dose screen, 48 h (100 = growth as untreated, 0 = no growth, -100 = all killed)
# HCT-15 colon = conditions: 10 µM unless noted
# HT29 colon = conditions: 10 µM unless noted
# SNB-75 CNS = conditions: 10 µM unless noted
# SNB-19 CNS = conditions: 10 µM unless noted
# U251 CNS = conditions: 10 µM unless noted
# PC-3 prostate = conditions: 10 µM unless noted
# SK-MEL-5 melanoma = conditions: 10 µM unless noted
# UACC-62 melanoma = conditions: 10 µM unless noted
# LOX IMVI melanoma = conditions: 10 µM
# SK-MEL-28 melanoma = conditions: 10 µM unless noted
Structure (SMILES),growth (HCT-15 colon) [%],growth (HT29 colon),growth (SNB-75 CNS) [%],growth (SNB-19 CNS) [%],growth (U251 CNS) [%],growth (PC-3 prostate),growth (SK-MEL-5 melanoma),growth (UACC-62 melanoma),growth (LOX IMVI melanoma),growth (SK-MEL-28 melanoma) [%]
O=C(O)c1cccc(-n2ncc(Cl)c(Cl)c2=O)c1,98.5,113%,81.1,102,101,88.7%,98%,97.2%,92.2%,102
O=S1(=O)c2ccccc2Oc2ccccc21,101,99.6%,80.5,104,94,92.7%,108%,102%,102%,99.4
CCCCCC#CC(=O)O,105,99.5%,99.7,108,98.4,98.2%,111%,104%,104%,113
CN=S(=O)(OCCCCCOS(=O)(=NC)c1ccc(C)cc1)c1ccc(C)cc1 (stereo not given),108,95.8%,77.1,97.3,93.8,75.6%,93.8%,86.5%,88.1%,93.5
CC(=O)NCNC(C)=O,101,111%,92.4,107,103,88.9%,102%,112%,113%,107
C[n+]1c(/C=C\C=C\N2CCCCC2)sc2ccccc21,57.7,1.33% (active),14.4,15.4,14.5,2.78% (active),-59.7% (active),3.09% (active),14.1%,39.4
CC1=CC(=Nc2ccc(N(C)C)cc2)C=C(C)C1=O,85.7,98.6%,75.8,106,92.7,69.9%,74%,37.7%,46.4%,96.8
COC1OC(COC(C)=O)C(OC(C)=O)C(OC(C)=O)C1OC(C)=O (stereo not given),97.2,95.5%,95.7,102,102,87.2%,117%,86.5%,98.5%,94.2
O=c1n(CC2CO2)c(=O)n(CC2CO2)n1CC1CO1 (stereo not given),60.5,69.5%,79.5,62.4,54.3,70%,67.1%,54.1%,52.1%,93
CCCCNc1ccc(-c2ccc(NCCCC)cc2)cc1,50.6,101%,83,77.3,64.2,71.7%,-40.7% (active),42.8%,25.9%,71.5
CC1CC(C)S(=O)(=O)C1 (stereo not given),103,99.9%,94.6,108,88.5,104%,101%,92.9%,103%,111
CCCCCCCCCCCCSC1=C(Cl)C(=O)C(OC)=C(OC)C1=O,25.6,27.8%,44.9,71.8,26,23.1%,-37.6% (active),45.4%,11.7%,105
O=C(O)CCCCCNC(=O)OCc1ccccc1,103,108%,74,105,94.9,95.3%,111%,101%,104%,106
Cc1cccc2ccccc12,92.9,95.8%,86.8,103,102,95.5%,100%,103%,99.4%,98.2
COCC(N)=O,100,102%,102,107,104,94.6%,102%,109%,99.7%,121
Cc1cccc(-[n+]2noc(N)n2)c1,66.4,102%,82.1,81.4,86,60.3%,97.4%,40.7%,46.9%,113

Structure (SMILES),growth (HCT-15 colon) [%],growth (HT29 colon),growth (SNB-75 CNS) [%],growth (SNB-19 CNS) [%],growth (U251 CNS) [%],growth (PC-3 prostate),growth (SK-MEL-5 melanoma),growth (UACC-62 melanoma),growth (LOX IMVI melanoma),growth (SK-MEL-28 melanoma) [%]
CCC1CCC(C)NC1 (stereo not given),91.5,104%,88.6,100,95.7,94.2%,98.9%,99.3%,95.9%,102
COc1ccc(C2CCCCC2=O)cc1 (stereo not given),98.6,108%,101,111,99,95.4%,110%,110%,96.6%,111
Cc1cc(C)cc(OCC(=O)O)c1,94.4,119%,94.8,97.1,103,104%,110%,98.5%,98.7%,107
CCC(=O)Oc1ccc2ccccc2c1,104,104%,82.4,97.9,93.9,77%,91.6%,92.1%,92.2%,110
C=COC(=O)CCOCC(CC)CCCC (stereo not given),104,104%,97.2,104,102,98.2%,107%,99.5%,98.8%,113
O=C(OCc1ccccc1)n1nnc2ccccc21,104,106%,90.2,112,99.2,104%,105%,94.4%,99.6%,101
CC(=O)NC(CCc1ccc(Cl)c(Cl)c1)c1cccc(O)c(=O)c1 (stereo not given),29.9,27.6%,18.7,23.7,13.7,38.9%,-31.8% (active),-57.7% (active),-2.69% (active),19.5
CC(=O)c1ccc(C)cc1,113,111%,90.1,109,108,106%,105%,105%,108%,104
C=CCNC(=S)N/C=C(/C(=O)c1ccccc1)c1ccccc1,108,120%,88.5,106,96.7,99.9%,102%,98.8%,98.1%,104
Cc1ccnc(Nc2nc3ccccc3[nH]2)n1,101,100%,109,112,103,101%,105%,113%,97.9%,115
OC(CBr)CCBr (stereo not given),97.8,105%,73.9,97,93.3,87.5%,101%,95.1%,96.1%,107
O=CNCCc1ccccc1,109,98.3%,82.9,98.4,99.4,91.4%,107%,96.8%,109%,113
CCOC(=O)c1cc(C)[nH]c(=O)c1C#N,101,105%,85.7,106,102,80.7%,107%,104%,97.7%,112
CCOC(=O)C1(N)CCCCC1,112,104%,91.8,96.5,99.1,96.6%,106%,105%,102%,165
Cc1cc(CO)c(O)c(CO)c1,102,95.4%,64.4,114,98.8,101%,108%,104%,90.7%,108
